# Most compounds without a hit are left out; they make up all but 1.1% or so of the library.
# RecA splice inh: blocks M. tuberculosis RecA intein splicing; P9WHJ3; cell-free RecA intein splicing, fluorescence; inhibition, % (no concentration beside the values); 290,000 tested, 0.75% active; AID 2221; in the data active = inhibition above about 30%;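 note: 0% = vehicle wells and 100% = reference inhibitor control wells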
# Target sequence (P9WHJ3 whole entry, looked up, canonical isoform): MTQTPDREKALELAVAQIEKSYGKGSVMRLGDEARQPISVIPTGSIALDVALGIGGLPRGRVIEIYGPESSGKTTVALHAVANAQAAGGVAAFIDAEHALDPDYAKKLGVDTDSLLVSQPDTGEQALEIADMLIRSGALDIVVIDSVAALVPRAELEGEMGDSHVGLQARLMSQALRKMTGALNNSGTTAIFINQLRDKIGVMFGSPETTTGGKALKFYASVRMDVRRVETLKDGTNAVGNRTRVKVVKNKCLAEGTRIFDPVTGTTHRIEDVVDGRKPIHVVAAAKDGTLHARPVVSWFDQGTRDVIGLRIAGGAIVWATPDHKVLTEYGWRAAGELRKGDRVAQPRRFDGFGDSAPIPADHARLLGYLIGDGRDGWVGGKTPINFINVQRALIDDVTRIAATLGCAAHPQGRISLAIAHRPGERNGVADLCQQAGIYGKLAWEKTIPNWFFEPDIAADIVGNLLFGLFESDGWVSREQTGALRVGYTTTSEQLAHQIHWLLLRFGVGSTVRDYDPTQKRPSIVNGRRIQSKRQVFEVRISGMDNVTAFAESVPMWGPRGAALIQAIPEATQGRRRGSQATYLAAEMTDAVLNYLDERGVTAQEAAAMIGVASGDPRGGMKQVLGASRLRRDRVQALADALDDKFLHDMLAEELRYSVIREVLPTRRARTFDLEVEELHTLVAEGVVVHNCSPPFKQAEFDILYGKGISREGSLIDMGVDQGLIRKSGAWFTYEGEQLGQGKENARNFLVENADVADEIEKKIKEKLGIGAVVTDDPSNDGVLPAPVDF
# Mtb betalactam: beta-lactam sensitization of Mtb H37Rv. AID 434955. inhibition, % at 25 µM. M. tuberculosis H37Rv growth with meropenem, percent inhibition. 330,000 tested, 0.27% active; call rule not given here;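 note: growth measured after seven days incubation then overnight dye step; 0% = bacteria only wells and 100% = bacteria with antibiotic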
# UGM FP inh: blocks M. tuberculosis UGM enzyme; P9WIQ1; purified UGM, fluorescence polarization probe displacement; inhibition, % at 10 µM; 320,000 tested, 0.06% active; AID 504406; in the data active = inhibition above about 10%, passing the limit was not always enough
# SSB-PriA inh: K. pneumoniae PriA-SSBct interaction inhibition; 430,000 tested, 0.6% active; inhibition, % at 33 µM; AlphaScreen SSBct-PriA binding, biotinylated peptide; AID 1272365; in the data active = inhibition mostly above about 37%, no sharp cut-off; inactive = mostly below about 20%;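 note: plate controls were negative control peptide for no effect and reference peptide for full effect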
# Rv3671c protease: inhibits the M. tuberculosis serine protease Rv3671c; P9WHR9; inhibition, % at 5.96 µM; 320,000 tested, 0.048% active; in the data active = inhibition above about 38%;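 note: extracellular domain of Rv3671c used as enzyme; 0% = enzyme with DMSO and 100% = no enzyme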
# * hit, by the source's call; nt = no result given.
SMILES,RecA splice inh,Mtb betalactam,UGM FP inh,SSB-PriA inh,Rv3671c protease
CC(=NNC(=O)c1cccc2ccccc12)c1ccccn1,nt,nt,nt,66*,nt
COc1ccc(OC)c(C=NNC(=O)c2ccc[n+](CC(=O)c3ccccc3)c2)c1,nt,nt,nt,9,nt
Cn1cccc1C(O)CCNC(=O)c1ccc(Br)o1 (stereo unspecified),nt,nt,nt,-15,nt
Cc1cc(C)nc(NS(=O)(=O)c2ccc(N)cc2)n1,-3,-1,-3,-3,2
S=C(NCc1ccccn1)NN=Cc1ccccn1,nt,nt,nt,61*,nt
O=C(CCN1CCN(c2ccccc2)CC1)NN=Cc1ccc([N+](=O)[O-])o1,nt,nt,nt,6,nt
COc1ccc2nc(N(CCN(C)C)C(=O)c3ccc(C(=O)c4ccccc4)cc3)sc2c1,3,-5,4,50*,-6
O=C(Nc1ccc(Nc2ccccc2)cc1)C(=O)c1c[nH]c2ccccc12,nt,nt,nt,48*,nt
CN1CCCc2cc(CCNS(=O)(=O)c3cccs3)ccc21,nt,nt,nt,71*,nt
Nc1ccc(SCc2nc3cccc4c3n2CCC4)cc1,-1,2,-1,44*,1
COc1ccc(-n2ccnc2SCC(=O)Nc2ccccc2)cc1,2,-2,3,27,-2
O=C(CN1CCN(C(=O)CNC(=O)c2ccc3c(c2)OCO3)CC1)Nc1ccc(F)cc1,nt,-11,-3,53*,5
O=C(NC=NOCc1cccc(C(F)(F)F)c1)N1OC[C@@H]2COc3ccc4ccccc4c3[C@@H]21,nt,nt,nt,45*,nt
Cc1noc(C)c1S(=O)(=O)NCCn1ccc(-c2ccncc2)n1,nt,nt,nt,-2,nt
Cc1cc(Br)c2c(c1)/C(=C/C(=O)c1cccs1)C(=O)N2,78*,95,-2,-22,-9
Cc1ccc(Nc2c([N+](=O)[O-])cc(C(=O)N3CC(=O)Nc4ccccc43)cc2[N+](=O)[O-])c(C)c1,8,-2,-1,43*,4
CCCCCCCCCC(=O)N[C@H](CN1CCOCC1)[C@H](O)c1ccccc1,-1,0,-3,-11,4
CCc1ccc(C2=NNC(=Nc3cccc(S(=O)(=O)N(C)C)c3)SC2)cc1,7,-1,1,42*,-13
COC(=O)Nc1nn(-c2ccc(OC)cc2)c(=O)c(C#N)c1C,40*,1,-1,-3,2
O=C(c1ccc2c(c1)OCO2)N1CCN(Cc2nc(-c3ccc(F)cc3)cs2)CC1,nt,nt,nt,8,nt
c1ccc(-c2nc(NC3CCCC3)c3ccccc3n2)nc1,nt,nt,nt,120*,nt
O=C(NCCc1ccc(N2CCCC2)cc1)c1c(F)cccc1F,nt,nt,nt,-11,nt
CCOC(=O)c1cc2c(ccn2C)n1Cc1cc(C)ccc1C,11,-1,-3,41*,-7
O=C(c1cncc(Br)c1)N1CCN(Cc2nc3ccccc3n2Cc2ccccc2)CC1,nt,nt,nt,-19,nt
COc1ccc(OC)c(Nc2nc(CC(=O)NCCC3=CCCCC3)cs2)c1,nt,nt,nt,22*,nt
SMILES,RecA splice inh,Mtb betalactam,UGM FP inh,SSB-PriA inh,Rv3671c protease
COc1ccc(S(=O)(=O)N=C2C=C(Nc3cccc(C)c3)C(=O)c3ccccc32)cc1,nt,nt,nt,89,nt
O=C(CSc1nc(-c2ccccc2)c(-c2ccccc2)[nH]1)NCc1ccco1,2,1,-1,42*,1
Cn1nc(CNC(=O)C(C)(C)Oc2ccc(Cl)cc2)c2c1CCCC2,nt,nt,nt,13,nt
CCC(=O)N1CCc2ccc(NC(=O)c3cccs3)cc2C1,nt,nt,nt,6,nt
CSc1ccccc1OCc1cc(C(=O)N2CCc3[nH]cnc3C2c2ccccn2)no1 (stereo unspecified),4,-5,2,52*,2
c1ccc(-c2nc(N3CCCCCC3)nc(-n3ccnc3)n2)cc1,46*,100,1,-6,0
N#Cc1c(SCC(=O)c2ccccc2)nc2c(c1-c1cccnc1)CCCC2,nt,nt,nt,10,nt
Cc1nn(C(=O)c2cc3ccccc3oc2=O)c(C)c1Sc1ccc(Cl)cc1,nt,nt,nt,-9,nt
O=C1CC(=O)N(c2cccc(C(F)(F)F)c2)C(=O)N1,0,-5,0,3,-1
CC1=C(C)/C(=N\OS(=O)(=O)c2ccccc2)C=CC1=O,41*,100,6,nt,-4
O=S1(=O)N=C(N/N=C/c2ccccn2)c2ccccc21,11,10,2,nt,-7
COc1ccc(Cc2nnc(NN=Cc3ccc(Br)cc3)[nH]c2=O)cc1OC,nt,nt,nt,25,nt
O=C(Nc1nc(-c2ccccc2)cs1)c1ccccc1[N+](=O)[O-],nt,nt,nt,84*,nt
CCCCNC(=O)CSc1nc2ccccc2c(=O)n1Cc1ccc2c(c1)OCO2,2,-5,2,-17,-4
COCCCN1C(=O)C(=O)C(=C(O)c2ccccc2)C1c1ccc(N(C)C)cc1 (stereo unspecified),nt,nt,nt,5,nt
O=S(=O)(c1ccc2c(c1)OCCO2)N(CCc1ccccc1)Cc1ccccn1,nt,nt,nt,2,nt
O=C(NCc1ccccc1Cl)C1CCN(c2ccc(-c3cccnc3)nn2)CC1,nt,nt,nt,5,nt
CC(C)(C)n1nnnc1C(c1cccs1)N(Cc1cccnc1)Cc1ccccc1Cl (stereo unspecified),35*,-4,0,3,-1
CC1CCc2oc3c(cc(NS(=O)(=O)c4ccc(Br)cc4)c4ccccc43)c2C1 (stereo unspecified),nt,nt,nt,37*,nt
Cc1c(N=Nc2c(O)[nH]c(=S)[nH]c2=O)c(=O)n(-c2ccccc2)n1C,4,-2,1,53*,-73
CCOc1ccc(-c2csc(NC(=O)Cc3ccc(S(=O)(=O)CC)cc3)n2)cc1,nt,nt,nt,-4,nt
CC1Oc2ccccc2N(CC(=O)Nc2nc(-c3ccccn3)cs2)C1=O (stereo unspecified),nt,nt,nt,58*,nt
O=C(Nc1ccc2c(c1)CN(C(=O)c1cccs1)CC2)c1ccccc1C(F)(F)F,nt,nt,nt,-10,nt
CCOc1ccc(Nc2ccc([N+](=O)[O-])c3nonc23)cc1,1,99,1,78*,2
CC(=O)c1ccc(NC2=C(N3CCOCC3)C(=O)c3ccccc3C2=O)cc1,7,10,4,-6,-113
SMILES,RecA splice inh,Mtb betalactam,UGM FP inh,SSB-PriA inh,Rv3671c protease
Cc1cc(O)ccc1C1(c2ccc(O)cc2C)OC(=O)c2ccccc21,16,-1,1,-4,-10
O=[N+]([O-])c1cc2c(cc1C=Nn1c(-c3ccccc3)n[nH]c1=S)OCO2,nt,nt,nt,-5,nt
OCCN(Cc1ccccc1)Cc1ncccc1O,nt,nt,nt,-2,nt
Cc1cc(-c2nnc(SCC(=O)Nc3ccccn3)o2)no1,2,-8,1,-8,-7
COC(=O)C1=C(c2cccc(OCc3ccccc3)c2)C[C@@H]2CC[C@H]1N2C(=O)NCc1ccc(N(C)C)cc1,nt,-21,-5,56*,1
O=C(Cc1csc(Nc2ccccc2)n1)Nc1ccc2c(c1)OCCO2,nt,nt,nt,18,nt
COc1ccc(C)cc1Nc1n[n+](-c2ccccc2)c(-c2ccc(SC)cc2)s1,9,82,1,3,-2
Cn1cnc([N+](=O)[O-])c1Oc1ccc2ccccc2c1,36*,94,2,-5,-9
NC(=O)CSc1cn(Cc2ccccc2Cl)c2ccccc12,nt,nt,nt,-8,nt
CCCN(CCC)c1ccc(C(=S)N2CCOCC2)cc1,nt,nt,nt,37*,nt
Nc1ccc2nc3c(=O)n(C4CCCCC4)c(=O)[nH]c3nc2c1,-188,2,36*,-6,7
COc1ccc(OC)c2sc(N3CCN(C(=O)c4ccc5c(c4)CCCC5)CC3)nc12,nt,nt,nt,29*,nt
O=C(NCCOc1ccc(-c2ccccn2)nn1)c1ccco1,nt,nt,nt,116*,nt
CCc1ccccc1N(C(=O)c1ccc(Br)cc1)[C@@H]1C=CS(=O)(=O)C1,nt,nt,nt,-1,nt

# Compound activity deposited in PubChem by several laboratories.
